Results from PubChem BioAssay.
Activity calls are given as the source filed them.

Legend:
[1] = small molecules captured by biotinylated probe aFSTL3 – biochemical, small-molecule microarray, fluorescence 635/667, stem cell growth factor project, primary screen (AID 1064); details: higher = more signal;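 further: measures binding of the biotinylated anti-FSTL3 antibody to printed compounds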
[2] = binders from COS7 lysate, DM2A8 probe, primary screen, torsin A project, cell lysate, small-molecule microarray, fluorescence 635/667 (AID 1065); details: higher = more signal, COS7 lysate expressing mutant human TOR1A
[3] = small molecules captured by biotinylated probe aFGF2 – biochemical, small-molecule microarray, fluorescence 635/667, stem cell growth factor project, primary screen (AID 1067); details: higher = more signal;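 further: measures binding of biotinylated aFGF2 protein to printed compounds on slides; z-score merges feature fluorescence and signal-to-noise across triplicate slides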
[4] = small molecules captured by biotinylated probe aFGF10 – biochemical, small-molecule microarray, fluorescence 635/667, stem cell growth factor project, primary screen (AID 1071); details: higher = more signal;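 further: score merges 667 nm spot intensity and signal to noise from triplicate slides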
[5] = target: Neurogenic locus notch homolog protein 2 (Homo sapiens) (UniProt Q04721); assay: small molecules binding Notch2 protein – biochemical, small-molecule microarray, 635 nm fluorescence, stem cell growth factors, primary screen (AID 1073); details: higher = more signal
[6] = target: Pro-neuregulin-1, membrane-bound isoform (Homo sapiens) (UniProt Q02297); assay: small molecules binding neuregulin-1 protein – biochemical, small-molecule microarray, fluorescence 635/667, psychiatric disease protein project, primary screen (AID 1075); details: NRG1 binding, 635 nm fluorescence, higher = more signal;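 further: score combines 667 nm spot fluorescence with signal to noise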
[7] = test system: Neuregulin-1 EGF-like domain; assay: small molecules binding NRG1 EGF domain – biochemical, small-molecule microarray, 635 nm fluorescence, primary screen (AID 1081); details: higher = more signal;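 further: binding of the protein to compounds printed on small-molecule microarray slides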
[8] = FRG1 expression reporter modulators in myotubes – cell-based, C2C12 myotubes, firefly/Renilla luciferase, luminescence, FRG1 inhibition for FSHD, primary screen (AID 1084); details: FRG1 promoter luciferase, higher = more signal, called active from +8 up or from −8 down
[9] = small molecules captured by biotinylated probe aFST – biochemical, small-molecule microarray, fluorescence 635/667, stem cell growth factor project, primary screen (AID 1086); details: higher = more signal;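 further: score merges 667 nm fluorescence with signal-to-noise of each printed compound spot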
[10] = binders of probe aHhip on microarray, primary screen, stem cell growth factor project, biochemical, small-molecule microarray, fluorescence 635/667 (AID 1087); details: higher = more signal;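 further: score merges spot fluorescence at 667nm with spot signal to noise ratio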
[11] = test system: PRMT1 (protein arginine N-methyltransferase 1); assay: small molecules binding arginine methyltransferase PRMT1 – biochemical, small-molecule microarray, 635 nm fluorescence, primary screen (AID 1088); details: higher = more signal;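 further: binding of Prmt1 protein to compounds spotted on small-molecule microarray slides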
[12] = growth effects on S. cerevisiae YJM789 – YJM789 clinical isolate, OD600, 24 h, basal, primary screen (AID 1089); details: higher = more signal, called active from +8 up or from −8 down;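 further: growth of clinical yeast isolate S. cerevisiae YJM 789 seeded 1000 cells per well; test concentration not given here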
[13] = S. pombe growth modifiers, basal conditions – strain 972, OD600, 24 h, no modulator, primary screen (AID 1090);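 further: basal condition with compound alone and no growth modifier present; test concentration not given here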; details: S. pombe 972 growth, higher = more signal, called active from +8 up or from −8 down
[14] = budding yeast growth modifiers under rapamycin – strain BY4716, OD600, 96 h, primary screen (AID 1091); further: test concentration not given here; details: S. cerevisiae BY4716 + rapamycin, higher = more signal, called active from +8 up or from −8 down
[15] = target: Torsin-1A-interacting protein 2 (Homo sapiens) (UniProt Q8NFQ8); assay: small molecules binding lysate-expressed LULL1 – cell lysate, human LULL1 lysate, 635/667 nm fluorescence, primary screen (AID 1092); details: small-molecule microarray, hLULL1 lysate binding, 635 nm fluorescence; higher = more signal;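 further: probe is lysate of COS7 cells overexpressing human LULL1; score merges per-feature 667 nm fluorescence with signal-to-noise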
[16] = optical density change of DRC41 E. coli – strain DRC41, OD650, 24 h, E. coli filamentation project, primary screen (AID 1093);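 further: MC1000 strain lacking acrAB efflux and sulA so SOS filamentation is blocked; test concentration not given here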; details: E. coli DRC41 growth, higher = more signal, called active from +8 up or from −8 down
[17] = probe aLefty2 binding to arrayed compounds – biochemical, biotinylated probe, 635/667 nm fluorescence, primary screen (AID 1094); details: small-molecule microarray, higher = more signal;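 further: score merges spot fluorescence near 667 nm with spot signal-to-noise ratio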
[18] = test system: Noggin (protein binding on small-molecule microarray); assay: small molecules binding Noggin protein – biochemical, 635/667 nm fluorescence, primary screen (AID 1095); details: 635 nm fluorescence, higher = more signal;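 further: score merges 667 nm feature fluorescence with signal to noise over triplicate slides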
[19] = target: Neurogenic locus notch homolog protein 3 (Homo sapiens) (UniProt Q9UM47); assay: small molecules binding NOTCH3 protein – biochemical, 635/667 nm fluorescence, primary screen (AID 1096); details: small-molecule microarray, 635 nm fluorescence, higher = more signal
[20] = probe aEGFR binding to arrayed compounds – biochemical, biotinylated probe, 635/667 nm fluorescence, primary screen (AID 1097); details: small-molecule microarray, higher = more signal;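 further: probe is a biotinylated anti-EGFR antibody binding compounds printed on slides; score combines fluorescence near 667 nm and signal to noise of each spot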

Chain of Neurogenic locus notch homolog protein 2 (Homo sapiens) (Q04721 whole entry, looked up, canonical isoform): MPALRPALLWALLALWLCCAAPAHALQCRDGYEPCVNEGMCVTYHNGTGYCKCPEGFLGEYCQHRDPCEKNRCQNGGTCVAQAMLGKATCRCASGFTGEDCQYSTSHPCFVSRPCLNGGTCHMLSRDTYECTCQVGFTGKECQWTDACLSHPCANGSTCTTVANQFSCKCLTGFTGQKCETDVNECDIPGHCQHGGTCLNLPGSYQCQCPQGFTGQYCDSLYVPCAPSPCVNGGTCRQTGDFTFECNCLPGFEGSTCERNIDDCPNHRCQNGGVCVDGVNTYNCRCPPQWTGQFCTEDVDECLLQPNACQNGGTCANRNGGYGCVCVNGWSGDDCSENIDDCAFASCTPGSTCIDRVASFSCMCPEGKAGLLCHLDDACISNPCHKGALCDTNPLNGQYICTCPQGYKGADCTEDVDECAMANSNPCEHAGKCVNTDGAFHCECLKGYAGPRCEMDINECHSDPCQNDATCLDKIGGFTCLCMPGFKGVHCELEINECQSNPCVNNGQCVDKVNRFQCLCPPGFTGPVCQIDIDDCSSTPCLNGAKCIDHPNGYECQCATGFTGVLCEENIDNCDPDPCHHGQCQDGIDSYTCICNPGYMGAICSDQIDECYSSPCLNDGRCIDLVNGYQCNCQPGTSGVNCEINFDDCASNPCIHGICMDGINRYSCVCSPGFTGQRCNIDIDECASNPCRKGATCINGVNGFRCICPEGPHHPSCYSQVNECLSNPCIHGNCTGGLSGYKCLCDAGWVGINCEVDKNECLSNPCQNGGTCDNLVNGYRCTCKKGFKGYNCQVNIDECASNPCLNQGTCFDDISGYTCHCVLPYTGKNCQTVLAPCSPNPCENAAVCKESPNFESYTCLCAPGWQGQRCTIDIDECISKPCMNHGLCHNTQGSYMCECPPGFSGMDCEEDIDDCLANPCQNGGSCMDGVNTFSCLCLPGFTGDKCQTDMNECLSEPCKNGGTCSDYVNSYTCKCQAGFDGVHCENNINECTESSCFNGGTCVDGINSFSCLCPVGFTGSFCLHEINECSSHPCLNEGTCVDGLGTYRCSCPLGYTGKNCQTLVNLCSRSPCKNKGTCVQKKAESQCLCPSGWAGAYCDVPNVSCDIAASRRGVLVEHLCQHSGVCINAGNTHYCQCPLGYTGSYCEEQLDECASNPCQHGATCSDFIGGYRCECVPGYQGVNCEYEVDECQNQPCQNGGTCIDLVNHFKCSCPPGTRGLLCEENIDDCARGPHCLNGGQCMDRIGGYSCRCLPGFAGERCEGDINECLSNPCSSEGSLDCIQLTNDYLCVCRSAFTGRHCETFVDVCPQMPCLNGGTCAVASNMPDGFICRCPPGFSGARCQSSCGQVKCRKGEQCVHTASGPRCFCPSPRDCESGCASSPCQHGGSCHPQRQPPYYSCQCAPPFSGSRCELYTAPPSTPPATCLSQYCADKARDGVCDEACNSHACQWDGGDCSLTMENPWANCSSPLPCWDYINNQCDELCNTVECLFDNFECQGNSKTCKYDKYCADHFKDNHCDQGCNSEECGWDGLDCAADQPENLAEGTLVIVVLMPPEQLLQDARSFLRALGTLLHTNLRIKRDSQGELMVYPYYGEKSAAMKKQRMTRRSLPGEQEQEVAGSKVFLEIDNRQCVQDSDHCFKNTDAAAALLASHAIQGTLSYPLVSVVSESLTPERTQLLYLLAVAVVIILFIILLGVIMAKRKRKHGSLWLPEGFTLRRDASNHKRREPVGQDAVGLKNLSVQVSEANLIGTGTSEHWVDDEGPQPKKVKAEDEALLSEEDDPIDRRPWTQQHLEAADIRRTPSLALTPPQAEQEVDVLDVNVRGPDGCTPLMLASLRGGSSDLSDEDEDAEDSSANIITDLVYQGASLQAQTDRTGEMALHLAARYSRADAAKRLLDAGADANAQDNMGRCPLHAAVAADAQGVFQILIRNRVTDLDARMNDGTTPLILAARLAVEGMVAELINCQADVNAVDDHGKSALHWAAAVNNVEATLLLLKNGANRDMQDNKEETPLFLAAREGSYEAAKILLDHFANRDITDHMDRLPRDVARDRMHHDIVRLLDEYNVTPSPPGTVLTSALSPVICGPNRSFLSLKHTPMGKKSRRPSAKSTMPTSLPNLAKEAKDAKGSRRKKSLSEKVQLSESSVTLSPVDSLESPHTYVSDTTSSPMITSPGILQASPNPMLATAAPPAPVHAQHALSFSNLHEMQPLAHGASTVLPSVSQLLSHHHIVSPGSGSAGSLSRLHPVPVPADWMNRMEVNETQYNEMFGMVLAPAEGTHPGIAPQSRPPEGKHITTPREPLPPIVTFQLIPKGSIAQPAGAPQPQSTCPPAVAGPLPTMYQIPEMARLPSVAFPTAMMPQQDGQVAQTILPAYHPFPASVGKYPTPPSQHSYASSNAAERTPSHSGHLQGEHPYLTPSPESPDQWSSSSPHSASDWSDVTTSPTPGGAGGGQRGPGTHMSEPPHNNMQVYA
Chain of Neurogenic locus notch homolog protein 3 (Homo sapiens) (Q9UM47 whole entry, looked up): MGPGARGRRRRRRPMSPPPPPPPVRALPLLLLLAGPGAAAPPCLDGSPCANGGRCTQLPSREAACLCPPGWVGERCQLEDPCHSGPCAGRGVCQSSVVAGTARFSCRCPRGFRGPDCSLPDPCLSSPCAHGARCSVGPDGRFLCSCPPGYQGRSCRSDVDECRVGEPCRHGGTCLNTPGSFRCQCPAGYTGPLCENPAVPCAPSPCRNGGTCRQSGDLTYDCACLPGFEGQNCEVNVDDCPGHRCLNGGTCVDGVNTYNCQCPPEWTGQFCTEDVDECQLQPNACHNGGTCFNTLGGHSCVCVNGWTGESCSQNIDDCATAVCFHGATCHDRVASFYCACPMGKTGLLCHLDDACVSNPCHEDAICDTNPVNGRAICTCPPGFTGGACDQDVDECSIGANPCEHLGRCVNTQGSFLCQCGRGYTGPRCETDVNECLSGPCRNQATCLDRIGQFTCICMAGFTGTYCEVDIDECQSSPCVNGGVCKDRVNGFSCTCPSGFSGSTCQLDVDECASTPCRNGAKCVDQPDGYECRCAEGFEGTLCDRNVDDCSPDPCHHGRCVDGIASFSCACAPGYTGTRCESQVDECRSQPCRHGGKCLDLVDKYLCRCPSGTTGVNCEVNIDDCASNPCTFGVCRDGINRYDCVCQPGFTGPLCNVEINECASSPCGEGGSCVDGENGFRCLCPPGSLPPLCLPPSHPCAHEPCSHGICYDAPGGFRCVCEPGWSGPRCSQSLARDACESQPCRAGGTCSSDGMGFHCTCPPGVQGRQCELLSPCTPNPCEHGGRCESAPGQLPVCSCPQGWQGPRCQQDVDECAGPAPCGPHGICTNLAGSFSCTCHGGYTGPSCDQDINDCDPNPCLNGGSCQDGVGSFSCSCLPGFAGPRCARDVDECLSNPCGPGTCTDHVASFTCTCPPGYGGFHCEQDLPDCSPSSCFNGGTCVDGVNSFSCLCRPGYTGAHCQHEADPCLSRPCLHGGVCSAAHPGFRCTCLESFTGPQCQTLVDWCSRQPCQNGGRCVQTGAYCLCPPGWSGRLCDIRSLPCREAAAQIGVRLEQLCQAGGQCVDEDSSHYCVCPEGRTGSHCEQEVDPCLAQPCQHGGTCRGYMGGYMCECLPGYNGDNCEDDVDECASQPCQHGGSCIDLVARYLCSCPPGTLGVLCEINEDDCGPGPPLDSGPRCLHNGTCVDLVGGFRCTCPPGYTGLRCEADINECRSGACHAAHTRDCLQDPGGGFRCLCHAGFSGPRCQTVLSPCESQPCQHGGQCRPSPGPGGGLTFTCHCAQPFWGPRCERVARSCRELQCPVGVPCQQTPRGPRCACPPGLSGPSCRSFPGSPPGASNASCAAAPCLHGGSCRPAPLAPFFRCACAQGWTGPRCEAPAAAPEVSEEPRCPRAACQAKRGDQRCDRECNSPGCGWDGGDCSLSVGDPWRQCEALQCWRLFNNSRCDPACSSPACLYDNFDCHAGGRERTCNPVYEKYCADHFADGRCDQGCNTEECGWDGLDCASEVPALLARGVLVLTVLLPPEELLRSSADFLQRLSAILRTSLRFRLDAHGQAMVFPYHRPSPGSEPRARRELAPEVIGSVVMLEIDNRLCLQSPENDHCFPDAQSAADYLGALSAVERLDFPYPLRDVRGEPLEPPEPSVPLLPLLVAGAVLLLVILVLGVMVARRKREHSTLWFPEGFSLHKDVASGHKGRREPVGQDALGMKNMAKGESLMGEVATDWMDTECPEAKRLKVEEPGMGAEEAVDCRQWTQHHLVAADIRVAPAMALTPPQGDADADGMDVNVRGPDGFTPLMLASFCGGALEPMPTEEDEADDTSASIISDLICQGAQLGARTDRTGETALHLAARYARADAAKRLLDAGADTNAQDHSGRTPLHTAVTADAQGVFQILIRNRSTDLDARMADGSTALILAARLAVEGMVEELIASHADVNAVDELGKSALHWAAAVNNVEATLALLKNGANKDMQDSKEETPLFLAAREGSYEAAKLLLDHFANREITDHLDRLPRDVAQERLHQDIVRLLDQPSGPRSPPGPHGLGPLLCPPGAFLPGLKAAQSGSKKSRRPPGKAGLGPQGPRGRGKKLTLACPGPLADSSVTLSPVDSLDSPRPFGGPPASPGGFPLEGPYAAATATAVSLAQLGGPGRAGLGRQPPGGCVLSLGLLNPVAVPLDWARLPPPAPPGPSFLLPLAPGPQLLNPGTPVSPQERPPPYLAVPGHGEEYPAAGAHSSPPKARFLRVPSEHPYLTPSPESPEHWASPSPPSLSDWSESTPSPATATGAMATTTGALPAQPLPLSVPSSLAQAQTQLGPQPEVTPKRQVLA

Row | SMILES | composite z-score [1] | composite z-score [2] | composite z-score [3] | composite z-score [4] | composite z-score [5] | composite z-score [6] | composite z-score [7] | z-score [8] | composite z-score [9] | composite z-score [10] | composite z-score [11] | z-score [12] | z-score [13] | z-score [14] | composite z-score [15] | z-score [16] | composite z-score [17] | composite z-score [18] | composite z-score [19] | composite z-score [20]
1 | COCCOC(=O)N1C(=O)[C@@]2(c3cc(C#CCC(C(=O)OC)C(=O)OC)ccc31)[C@H](c1ccc(O)cc1)N1[C@H](c3ccccc3)[C@H](c3ccccc3)OC(=O)[C@H]1[C@@H]2C(=O)Nc1nc2ccccc2s1 | -0.0882 | 1.39 | 0.0001 | 0.785 | 1.27 | 1.12 | 1.27 | 0.909 (inactive) | 0.606 | 0.382 | 1.53 | 0.978 (inactive) | 0.583 (inactive) | 0.0726 (inactive) | 2.76 | 0.338 (inactive) | 0.0424 | 1.39 | 1.04 | 0.106
2 | CC1CC/C=C\[C@H]2OC34C=CCN(CCN5CCOCC5)C(=O)[C@H]3N(CCCO)C(=O)[C@@H]4C2C(=O)O1 (stereo not given in full) | -0.215 | 0.0721 | -0.183 | -0.0957 | -0.475 | -0.376 | 1.07 | 0.149 (inactive) | -0.354 | -0.0994 | -0.536 | 0.236 (inactive) | -0.218 (inactive) | 0.585 (inactive) | -0.299 | -0.546 (inactive) | -0.21 | -0.639 | -0.271 | -0.239
3 | C=C(CCCC)C(=O)CC[C@@H](OC(=O)c1ccccc1-c1ccccc1C(=O)O)c1ccccc1OCCO | -0.173 | 0.222 | -0.0566 | 0.803 | -0.0697 | -0.0918 | 0.0551 | -0.39 (inactive) | -0.501 | 0.0373 | 1.23 | -0.576 (inactive) | -1.19 (inactive) | -1.61 (inactive) | -0.583 | 0.306 (inactive) | -0.146 | 1.2 | 0.48 | -0.178
4 | CN(C)C(=O)[C@]1(Cc2ccccc2)N=C(c2ccc(OCCCO)cc2)O[C@@H]1c1ccccc1CN=[N+]=[N-] | -0.106 | 1.31 | -0.0465 | 1.18 | 1.62 | 1.33 | 1.22 | -0.783 (inactive) | 0.879 | -0.126 | 1.53 | -1.8 (inactive) | -0.531 (inactive) | -0.293 (inactive) | 3.15 | 0.702 (inactive) | -0.0153 | 0.605 | 1.07 | 0.0176
5 | C=CCNC(=O)[C@@H]1[C@H]2C(=O)O[C@H](c3ccccc3)[C@H](c3ccccc3)N2[C@H](c2ccc(OCCO)cc2)[C@@]12C(=O)Nc1ccc(C#CC3(O)CCCCCC3)cc12 | 0.0068 | 0.927 | -0.0765 | 0.592 | 1.21 | 1.29 | 1.29 | 0.803 (inactive) | 0.551 | -0.0994 | 1.45 | 1.84 (inactive) | 0.267 (inactive) | 4.71 (inactive) | 2.55 | 1.2 (inactive) | 0.0208 | 1.03 | 1.07 | 0.0519
6 | C=CCN1C(=O)[C@]2(O[C@H](CCn3cc([C@H](O)c4ccccc4)nn3)[C@@H]([Si](C)(C)c3ccc(OC)cc3)[C@@H]2C)c2cc(NC(=O)c3ccc(OC)cc3)ccc21 | -0.255 | 0.39 | -0.112 | 0.141 | 0.603 | 0.0976 | 0.519 | -2.62 (inactive) | 0.0019 | 0.0722 | 1.55 | 0.323 (inactive) | -0.532 (inactive) | 0.567 (inactive) | 0.744 | 0.252 (inactive) | 0.0352 | 0.423 | 0.907 | -0.152
7 | CCCC[C@H]1OB(O)C[C@H]2C1=C(COc1ccccc1)C[C@H]1C(=O)C=CC(=O)[C@H]12 | -0.315 | 0.351 | -0.0503 | 0.603 | 0.489 | 0.169 | 0.19 | -1.1 (inactive) | 0.23 | 0.316 | 1.07 | 0.426 (inactive) | -3.31 (inactive) | -0.241 (inactive) | 0.258 | 1.78 (inactive) | -0.377 | 0.592 | 1.03 | -0.0007
8 | CN1C(=O)C2C(C1=O)C1C=C(CCCO)C2C(C2CC2)N1Cc1cccc(OC(F)(F)F)c1 (stereo not given) | -0.143 | -0.122 | -0.13 | -0.203 | -0.254 | 2 | 1.3 | -0.688 (inactive) | 0.0794 | -0.242 | 1.34 | -1.07 (inactive) | -1.58 (inactive) | -1.15 (inactive) | 3.17 | 0.179 (inactive) | -0.224 | -0.0767 | 0.203 | -0.144
9 | CN(C)c1ccc(C(O)C2C=CC3C(=O)N(Cc4ccccc4)C(=O)C3N2n2cnnc2)cc1 (stereo not given) | 0.0652 | 0.0666 | -0.0303 | 0.0521 | 0.0282 | -0.161 | -0.103 | -1.18 (inactive) | 0.198 | 0.244 | -0.765 | -1.24 (inactive) | 0.396 (inactive) | -0.528 (inactive) | 0.0442 | 0.372 (inactive) | 0.123 | 0.359 | -0.139 | -0.0649
10 | COC(=O)[C@@]1(Cc2ccc(F)cc2)[C@H]2c3cc(C(=O)N(C)C)n(C)c3C[C@H]2CN1C(=O)c1ccccc1 | -0.187 | -0.609 | 0.0364 | 1.08 | 1.58 | 1.12 | 1.16 | 0.736 (inactive) | 0.229 | 0.0677 | -0.97 | 0.0108 (inactive) | 0.476 (inactive) | 0.08 (inactive) | 2.54 | -0.339 (inactive) | 0.519 | -0.608 | 0.381 | 0.383
